A word on the AC50: it is the midpoint of the concentration-response curve, whichever way the signal moves.

One assay concerns SERPINA7 (gene 6906). Briefly: CCTE_GLTED_hTBG: CCTE's human Thyroxine-binding Globulin (TBG) Inhibition Assay, Great Lakes Toxicology and Ecology Division (GLTED) Lab (AID 2284343; active = hit-call score of the fitted dose curve at least 0.9, where 1 is the maximum;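 note: active chemicals lower fluorescence versus DMSO baseline by displacing probe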). The method in brief:
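Steps: combine TBG with chemical; incubate 2 hours so that disruptors release ANSA; record fluorescence (380 ex, 475 em). Loss of signal was fitted against DMSO controls.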

Assay [1] is described as follows: CCTE_Deisenroth_5AR_NBTE_donor: CCTE's 5alpha-reductase NanoBRET Target Engagement Assay […], Deisenroth Lab (AID 2284319). The settings on record: actives raise or lower the signal. The method in brief: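 In this secondary endpoint, donor luminescence from SRD5A2-NanoLuc in transfected HEK293T flags artifacts. Test chemical (10 nM - 29.9 uM) is present five hours, tracer the last two; mock-tracer wells run plate-matched; data fitted bidirectionally against DMSO.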
In general terms: BRET reads energy transfer from a luciferase to a nearby fluorophore.

Assay [2] in a line: CCTE_Deisenroth_5AR_NBTE_acceptor: CCTE's 5alpha-reductase NanoBRET Target Engagement Assay - Autofluorescence Screen, Deisenroth Lab (AID 2284321).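 Note: compound fluorescence in the acceptor channel under 460 nm excitation flags autofluorescence artifacts.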 The conditions noted are these: actives raise or lower the signal. The method in brief: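 Using three independent plate-reader runs, nominal 100 uM chemicals were checked for intrinsic fluorescence (ex 460 nm). DMSO defined the baseline for bidirectional fitting.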

For a further assay, the system named is SRD5A2 (gene 6716). As to the kind of experiment: CCTE_Deisenroth_5AR_NBTE_ratio: CCTE's 5alpha-reductase NanoBRET Target Engagement Assay - Ratio, Deisenroth Lab (AID 2284322). The conditions noted are these: actives raise or lower the signal. The method in brief: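 SRD5A2-NanoLuc HEK293T; cmpd 10 nM-29.9 uM, 3 h preinc + testosterone tracer 2 h; NanoBRET ratio 650/460; bidirectional fit vs DMSO.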

The next assay relates to IYD (gene 389434). As to the kind of experiment: CCTE_GLTED_hIYD: CCTE's human Iodotyrosine Deiodinase (xIYD) Inhibition Assay, Great Lakes Toxicology and Ecology Division (GLTED) Lab (AID 2284317; active = hit-call score of the fitted dose curve at least 0.9, where 1 is the maximum;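 note: cell-free human IYD enzyme made in baculovirus insect cells; iodide freed from monoiodotyrosine measured by cerium arsenite color change at 420 nm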). The method in brief: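 Iodide liberated from monoiodotyrosine by baculovirus-expressed human IYD over 3 h was determined colorimetrically (Sandell-Kolthoff, 420 nm) after Dowex separation; inhibition is loss of signal versus DMSO.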

A short description of assay [3]: IUF_NPC4_neurite_area_120hr: Leibniz Research Institute for Environmental Medicine (IUF) 120-hour Neuronal Morphology Assay for Neurite Area (NPC4) (AID 2284305; active = hit-call score of the fitted dose curve at least 0.9, where 1 is the maximum). The method in brief:
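Endpoint at 120 h: automated imaging of TUBB3/Hoechst-stained differentiating human neural progenitor spheres, neurite area per neuron from skeletonization. DMSO solvent control, not above 0.1%, set the baseline; medium was half-replaced on day 3.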

Assay [4] in a line: IUF_NPC2-5_cytotoxicity_72hr: Cytotoxicity Assessment at 72 hours in the Leibniz Research Institute for Environmental Medicine (IUF) Neural Progenitor Cell Migration and Differentiation Assay for Cytotoxicity (NPC2-5) (AID 2284306; active = hit-call score of the fitted dose curve at least 0.9, where 1 is the maximum;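 note: LDH release into supernatant measured by resorufin fluorescence marking membrane damage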). The method in brief: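 Primary human neural progenitor spheres migrate and differentiate on laminin. Compound is present from the start of differentiation, with DMSO kept at or below 0.1%. At 72 h, supernatant LDH is quantified fluorometrically, with values fitted in the positive direction.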

Assay [5] is described as follows: IUF_NPC2-5_cytotoxicity_120hr: Cytotoxicity Assessment at 120 hours in the Leibniz Research Institute for Environmental Medicine (IUF) Neural Progenitor Cell Migration and Differentiation Assay (NPC2-5) (AID 2284307; active = hit-call score of the fitted dose curve at least 0.9, where 1 is the maximum). The method in brief: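 Membrane-integrity loss is quantified by LDH in supernatant after five days of exposure of migrating, differentiating human fetal NPC spheres; seven serially diluted concentrations are tested with DMSO kept at or below 0.1%.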

A short description of assay [6]: IUF_NPC2-5_cell_number_120hr: Cell Number Assessment at 120 hours in the Leibniz Research Institute for Environmental Medicine (IUF) Neural Progenitor Cell Migration and Differentiation Assay (NPC2-5) (AID 2284308).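 Note: count of Hoechst-stained nuclei in migration zone around plated human neural progenitor spheres.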 The method in brief: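 Seven-point serial dilutions plus solvent control were applied to plated 0.3 mm hNPC spheres at differentiation start, with medium half-replaced at day 3. Nuclei positive for Hoechst in the migration zone were enumerated at 120 h.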

Assay [7] can be described thus: IUF_NPC2-5_viability_120hr: Viability Assessment at 120 hours in the Leibniz Research Institute for Environmental Medicine (IUF) Neural Progenitor Cell Migration and Differentiation Assay (NPC2-5) (AID 2284312). The method in brief:
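Human fetal (GW 16-19) neural progenitor spheres of 0.3 mm were plated on poly-D-lysine/laminin in N2 differentiation medium and exposed from day 0 for 120 h, with half-medium refresh at day 3. Viability was read as alamar blue resazurin-to-resorufin fluorescence against DMSO.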

Assay [8] is described as follows: CCTE_Mundy_HCI_iCellGluta_NOG_NeuriteLength: CCTE's Neurite Outgrowth Assay in iCellGluta cells for Neurite Length, Mundy Lab (AID 2284318; active = hit-call score of the fitted dose curve at least 0.9, where 1 is the maximum). The method in brief:
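Automated high-content imaging of betaIII-tubulin (Alexa Fluor-488) and Hoechst-stained cells gave neurite length, normalized to the DMSO baseline.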

Assay [9] in a line: IUF_NPC1_cytotoxicity_72hr: Cytotoxicity Assessment at 72 hours in the Leibniz Research Institute for Environmental Medicine (IUF) Neural Progenitor Cell Proliferation Assay (NPC1) (AID 2284332; active = hit-call score of the fitted dose curve at least 0.9, where 1 is the maximum;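 note: rising LDH signal means more cytotoxicity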). The method in brief:
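Readout is fluorescence from LDH-dependent resazurin conversion, sampled from culture medium after compound contact lasting 72 h. Each well holds one 0.25-0.35 mm human progenitor sphere kept at 37C, 5% CO2 with EGF and FGF.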

A short description of assay [10]: CCTE_Mundy_HCI_iCellGluta_NOG_NeuronCount: CCTE's Neurite Outgrowth Assay in iCellGluta cells for Neuron Count, Mundy Lab (AID 2284340; active = hit-call score of the fitted dose curve at least 0.9, where 1 is the maximum;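 note: cells fixed about 48 h after compound addition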). The method in brief:
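Neuron count read by automated high-content imaging of Hoechst 33342 and betaIII-tubulin/Alexa Fluor-488 labelling in human iPSC glutamatergic neurons. Activity fitted relative to DMSO.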

Assay [11] can be described thus: CCTE_Mundy_HCI_iCellGluta_NOG_NeuriteCount: CCTE's Neurite Outgrowth Assay in iCellGluta cells for Neurite Count, Mundy Lab (AID 2284342; active = hit-call score of the fitted dose curve at least 0.9, where 1 is the maximum;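 note: chemical exposure about 48 hours starting 2 hours after plating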). The procedure:
CCTE_Mundy_HCI_iCellGluta_NOG is a multiplexed, cell-based-readout assay that uses iCell GlutaNeurons from FUJIFILM Cellular Dynamics, Inc. (FCDI), human glutamatergic enriched neurons derived from induced pluripotent stem (iPS) cells, with measurements taken at 50.33 hours after chemical dosing in a microplate: 96-well plate.CCTE_Mundy_HCI_iCellGluta_NOG_NeuriteCount is one of four components of the CCTE_Mundy_HCI_iCellGluta_NOG assay. It measures neurite outgrowth related to number of neurites using High Content Imaging of fluorescently labelled markers.Data from the assay component CCTE_Mundy_HCI_iCellGluta_NOG_NeuriteCount was analyzed at the endpoint CCTE_Mundy_HCI_iCellGluta_NOG_NeuriteCount in the positive analysis fitting direction relative to DMSO as the negative control and baseline of activity. Using a type of morphology reporter, loss-of-signal activity can be used to understand developmental effects.
Exposure starts 2 hours post-plating by adding 10 ul of the working solution to 90 ul of media in the wells for a 1/10 dilution. Forty-eight hours after chemical treatment cells are fixed by direct addition of 100 ul of warm (37C) Dulbecco's phosphate buffered saline (DPBS) fixative solution containing 8% paraformaldehyde, 8% sucrose, and 0.1% of 3 mg/ml Hoechst 33342 into each well. Primary antibodies are prepared by dilution in Immunocytochemical Staining Buffer (ISB), 10X Dulbecco's PBS, 0.1% Saponin, 5% Bovine Serum Albumin, 0.5% NaN3 (Sodium Azide) and betaIII-tubulin (rabbit anti-betaIII-tubulin, 1:800) followed by Alexa Fluor-488 secondary (1:500) to label neuronal cell bodies and neurites. A Cellomics ArrayScan VTi HCS Reader is used for automated image acquisition and analysis of neurite outgrowth.

A short description of assay [12]: TAMU_PeakParms_SingleDonor1434_Asystole: Texas A&M University (TAMU) 1.5-hr Human Induced Pluripotent Stem Cell (iPSC)-derived Cardiomyocytes Calcium (Ca+2) Flux Assay for Cardiotoxicity: Asystole (quiescence of beating) (AID 2284328; active = hit-call score of the fitted dose curve at least 0.9, where 1 is the maximum). The method in brief: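 Human iPSC-derived cardiomyocytes (donor 1434) were exposed to 0.2, 1, 10 and 100 uM compound in 0.5% DMSO for 90 min at 37C. Ca2+-dye fluorescence gave average peak frequency; POD is EC95, a 95% beat-rate drop versus DMSO.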

Structures are written as SMILES. Inconclusive results are not listed. Activity calls are given as the source filed them. Rule for the calls, unless noted: active = hit-call score of the fitted dose curve at least 0.9, where 1 is the maximum; inactive = score below 0.9.

`CCCCCCC(CO)CCCC` (centres undefined): the AC50 with SERPINA7 (gene 6906) was 24.2 µM (active).

Regarding `O=C(CC(=O)c1ccccc1)c1ccccc1`, the AC50 in the assay with SERPINA7 (gene 6906) is 8.66 µM (active).

In the case of `Clc1ccc(C(c2ccccc2Cl)C(Cl)Cl)cc1` (centres undefined), the compound was classed as inactive (in [1]; in assay [2]; with SRD5A2 (gene 6716)). Further, in the assay on SERPINA7 (gene 6906), the AC50 was 1.79 µM (active).

As for `C[C@H]1O[C@@H](O[C@H]2[C@@H](O)C[C@H](O[C@H]3[C@@H](O)C[C@H](O[C@H]4CC[C@@]5(C)[C@H](CC[C@@H]6[C@@H]5C[C@@H](O)[C@]5(C)[C@@H](C7=CC(=O)OC7)CC[C@]65O)C4)O[C@@H]3C)O[C@@H]2C)C[C@H](O)[C@@H]1O`, the compound was classed as inactive in [1] and in assay [2]. Also, the concentration at half-maximal activity (AC50) in the assay with SRD5A2 (gene 6716) was 0.354 µM (active).

As for `CCCCCCCCC=CCCCCCCCC1=NCCN1CCO`, the AC50 in the assay with IYD (gene 389434) is 66.2 µM (active).

Consider `CCCCCCCC(=O)OCC(O)CO` (centres undefined), for which the call (in assay [1]; in [2]; in the assay on SRD5A2 (gene 6716)) was inactive.

For `CCc1cc(Cc2cc(CC)cc(C(C)(C)C)c2O)c(O)c(C(C)(C)C)c1`, the AC50 in the assay on IYD (gene 389434) is 102 µM (active).

As for `COCCOCCOCCO`, the result in [3], in [4], in [5], in assay [6], in [7] and in assay [8] was inactive. Further, the call in assay [9], in assay [10] and in assay [11] was inactive.

With `CC(CN=Cc1ccccc1O)N=Cc1ccccc1O` (centres undefined), the call (in assay [1]; in assay [2]; in the assay on SRD5A2 (gene 6716)) was inactive.

In the case of `O=CCc1ccccc1`, the AC50 with SERPINA7 (gene 6906) was 14.2 µM (active).

For `CC(=O)O[C@H]1C[C@@H]2CC[C@@]1(C)C2(C)C`, the outcome (in assay [1]; in [2]; in the assay with SRD5A2 (gene 6716)) was inactive.

Turning to `CC(C)NCC(O)COc1ccc(CC(N)=O)cc1` (centres undefined), the result in assay [12] was inactive.

For `Nc1ccc(N)c2c1C(=O)c1ccccc1C2=O`, the call (in the assay with IYD (gene 389434); in assay [1]) was inactive. The AC50 in assay [2] is 7.65 µM (active); in the assay with SRD5A2 (gene 6716), 2.08 µM (active).

With `BrCc1cccc(Oc2ccccc2)c1`, in the assay on SERPINA7 (gene 6906), the AC50 was 23.3 µM (active).

Regarding `C=CC(=O)OCCCC`, the compound was classed as inactive (in assay [1]; in [2]; with SRD5A2 (gene 6716)).

Source of the values: PubChem BioAssay (EPA / NIEHS).
